Sampled rows, rich in hits. Any-hit rate of the full collection: about 4.2%.
tim10-1 inh: growth inhibitors of tim10-1 mutant yeast; S. cerevisiae tim10-1 ts strain growth, BacTiter-Glo, 24 h; inhibition, % at 20 µM; 2.2% of 330,000 active;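 active = inhibition of at least 40%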;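 note: mutant grown at 25 °C; 0% = DMSO wells with yeast and 100% = wells holding no yeast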
NALP1 yeast inh: NALP1 inhibition. S. cerevisiae NALP1/ASC/caspase-1 growth, X-gal OD620, 72 h. inhibition, % at 10 µM. 0.61% of 280,000 active. AID 2071; in the data active = inhibition mostly above about 24%, no sharp cut-off; inactive = mostly below about 32%
NALP3 yeast inh: inhibitors of NALP3 inflammasome in yeast. Yeast reconstituted NLRP3/ASC/caspase-1, beta-gal luminescence, 24 h. inhibition, % at 10 µM. 0.39% of 330,000 active. AID 2825;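 active = inhibition of 50% or more; inactive = inhibition below 50%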;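 note: plate controls were induced DMSO wells for no effect and uninduced yeast grown without galactose for full effect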
TIM10 inh: TIM10 yeast growth inhibition. S. cerevisiae TIM10 strain growth, BacTiter-Glo luminescence, 24 h. inhibition, % at 10 µM. 1.4% of 330,000 active. AID 463195;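 active = inhibition of 40% or more at the single tested concentration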;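 note: wild-type TIM10 isogenic control strain grown at permissive 25 °C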
tim23-1 inh: inhibits growth of tim23-1 mutant yeast; 1.3% of 330,000 active; AID 463212; inhibition, % at 20 µM; S. cerevisiae tim23-1 growth, BacTiter-Glo luminescence, 24 h;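 active = growth inhibition of the mutant yeast at or above 50%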;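 note: temperature-sensitive mutant grown at 25 °C; plate controls were DMSO-treated mutant yeast for no effect and medium wells lacking yeast for full effect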
V-ATPase pHluor: regulators of yeast V-ATPase proton transport. S. cerevisiae, pHLuorin cytosolic pH fluorescence. response, % at 10 µM. 0.37% of 350,000 active; in the data active = response mostly above about 7.3%, no sharp cut-off; inactive = mostly below about 5.4%; note: actives read high
tim10-1 conf: confirmation of tim10-1 mutant yeast growth inhibitors; inhibition, % at 20 µM; shares compounds with tim10-1 inh; 56% of 7,400 active; S. cerevisiae tim10-1 ts strain growth, BacTiter-Glo, 24 h;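 active = inhibition of yeast growth at or above a set limit in either of two repeat tests at 20 µM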;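 note: tim10-1 mutant grown at permissive 25 °C to find synthetic lethal compounds; 0% = DMSO yeast wells and 100% = medium wells without yeast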
Numbers without * were called inactive; nt = not tested or not shown.

SMILES	tim10-1 inh	NALP1 yeast inh	NALP3 yeast inh	TIM10 inh	tim23-1 inh	V-ATPase pHluor	tim10-1 conf
N/C(Cc1cccs1)=N\OC(=O)COc1ccc(Cl)cc1Cl	49*	-6	26	26	44	-2	52*
Cc1nn2c(N3CCN(C(=O)c4ccco4)CC3)cc(C(C)(C)C)nc2c1-c1ccccc1	50*	0	26	22	44	nt	26
Cc1cc(NC(=O)c2ccccc2)cc(NC(=O)c2ccccc2)c1C	2	28	18	0	2	-3	nt
Cc1c(-c2nc3ccccc3[nH]2)cnn1C	-41	nt	17	3	0	-3	nt
CCCCc1n[nH]c(=S)n1Cc1ccccc1	-13	-6	6	-1	8	-2	nt
CCOC(=O)CSc1nnc(-c2cc(OC)c(OC)c(OC)c2)o1	4	1	10	10	16	-1	nt
Cc1ccc(S(=O)(=O)N2CCN(c3cc4c(cc3[N+](=O)[O-])n(C)c(=O)n4C)CC2)cc1	43*	nt	17	26	37	1	21
O=C1NC(=O)/C(=C\c2ccccc2Oc2ccc(F)c(F)c2)S1	45*	-9	-83	19	28	7	32*
O=C(C1CCC(=O)N(C2CCCC2)C1)N1CCN(c2ccc(Cl)cc2)CC1 (centres undefined)	1	22	12	-4	-3	0	nt
Cn1c(N)c(C(=O)COC(=O)Cc2ccc(Cl)cc2Cl)c(=O)n(C)c1=O	24	nt	5	19	29	5	nt
CC(OC(=O)c1cc2c(s1)CCCCC2)C(=O)NC(N)=O (centres undefined)	23	11	-4	16	14	-1	nt
COc1ccc2nc3oc(C(=O)N4CCC(C(N)=O)CC4)cc3cc2c1	6	14	8	-5	10	10	nt
Cc1ccc(-c2ccc(=O)n(CC(=O)N3CCN(c4cc(Cl)ccc4C)CC3)n2)cc1	43*	-13	5	13	37	1	28
CCOc1cc(/C=N/NC(=O)COc2cccc(C)c2)ccc1OC(=O)c1cccs1	23	5	12	21	27	-1	nt
CCN(CC)S(=O)(=O)c1ccc2c(c1)nc(CCC(=O)Nc1ccc3c(c1)OCO3)n2C	20	32	12	-3	8	1	nt
N#Cc1c(C(F)(F)F)cc(-c2cccs2)nc1SCc1ccc(Cl)nc1	19	-17	13	6	-6	1	nt
Cc1c(C(=O)N2CCc3ccccc3C2)sc2nc(-c3ccccc3)cn12	51*	16	15	36	41	0	35*
O=C(O)c1cc(-c2ccccc2)nc2ccccc12	5	22	13	7	2	-3	nt
c1ccc(-c2cc(-c3nnco3)c3ccccc3n2)nc1	40*	-2	9	-11	1	6	25
Cc1ccccc1Nc1nc(N)nc(CSc2nnnn2C)n1	3	-7	18	11	-11	-2	nt
Cc1nc2ccccc2c2oc(C(=O)N3CC(C)CC(C)C3)cc12 (centres undefined)	52*	12	5	5	42	1	-9
CN1CCCN(C(c2ccccc2)c2ccc(Cl)cc2)CC1 (centres undefined)	50*	34	43	24	27	-2	34*
COc1cc(/C=C2\SC(N3CCc4ccccc4C3)=NC2=O)cc(OC)c1OC	26	7	20	34	33	7	nt
Cc1cc(C)nc(-n2nc(C)cc2NC(=O)CN2CCCC(C)C2)n1 (centres undefined)	44*	8	15	7	13	-3	4
CCOC(=O)C1CN(S(=O)(=O)c2cccc(C(F)(F)F)c2)c2cc(CC(=O)OC)ccc2O1 (centres undefined)	47*	10	10	7	18	1	25
SMILES	tim10-1 inh	NALP1 yeast inh	NALP3 yeast inh	TIM10 inh	tim23-1 inh	V-ATPase pHluor	tim10-1 conf
Cc1cc(=O)n2nc(N3CCC(C(=O)NCc4ccccc4)CC3)sc2n1	-2	-4	1	4	20	-2	nt
CCC(=O)N(CCc1ccccc1)Cc1cc2cccc(C)c2[nH]c1=O	16	10	-5	3	12	1	nt
Fc1ccccc1/C=C1\CCCC2=C1NC(=S)NC2c1ccccc1F (centres undefined)	41*	13	33	37	39	2	15
COc1ccc(OC)c(C2C(C(=O)c3cc4ccccc4o3)=C(O)C(=O)N2c2cc(C)on2)c1 (centres undefined)	13	16	-4	6	11	3	nt
COc1ccc(NC(=O)c2sc3nc(N4CCCC4)c4c(c3c2N)CC(C)(C)OC4)c(OC)c1	26	4	13	-1	9	3	nt
CC(=O)Oc1ccc(/C=N/NS(=O)(=O)c2ccccc2)cc1	44*	6	5	23	28	3	44*
O=C(CSc1ccc2nnc(-c3cccc(F)c3)n2n1)N1CCCc2ccccc21	31	14	-10	9	10	7	nt
CSC1=C(C#N)C(c2ccccc2Cl)C2=C(CCCC2=O)N1 (centres undefined)	nt	14	nt	nt	nt	nt	nt
Cc1cccc(-n2ccnc2SCC(=O)Nc2cccc(S(=O)(=O)NC3=NCCC3)c2)c1C	3	nt	17	7	12	0	nt
COc1cc(-c2nc(-c3cccc(C(F)(F)F)c3)no2)cc(OC)c1OC	41*	nt	-8	35	10	0	31*
COC(=O)C1=C(C)N=c2s/c(=C3\C(=O)Nc4ccccc43)c(=O)n2C1c1ccccc1 (centres undefined)	40*	6	36	18	39	nt	8
O=C1/C(=C\c2ccc(O)cc2)SC(=S)N1/N=C/c1ccc(O)cc1	41*	1	12	24	35	1	39*
N/C(CCS(=O)(=O)c1ccc(Cl)cc1)=N\OC(=O)c1ccccc1C(F)(F)F	64*	0	-7	34	35	3	78*
Cn1nc(C(F)(F)F)c(-c2ccc(Br)cc2)c1NC(=O)c1ccco1	40*	nt	13	3	32	2	14
O=C(CSCC(=O)N1CCCCC1)Nc1nc(-c2ccc(Cl)s2)cs1	41*	-9	5	22	43	-5	36*
CCN1C2=NCCCN2c2ccccc21	-23	2	11	-4	-3	9	nt
CN(C)S(=O)(=O)c1c(Cl)cccc1Cl	5	0	7	-6	22	6	nt
COc1cc(/C=C2\C(=N)N3N=C(S(=O)(=O)CC(C)C)SC3=NC2=O)ccc1OC(=O)c1ccco1	41*	-22	1	14	19	nt	5
S=C(NCCC(c1ccccc1)c1ccccc1)Nc1ccc(Cl)cc1	55*	11	30	34	27	-2	20
CCOc1cc(/C=C2\N=C(C)OC2=O)cc(Br)c1OCC(=O)OC	44*	22	0	16	26	3	10
O=[N+]([O-])c1cc(Cl)ccc1N1CCN(c2ccccc2O)CC1	59*	-3	6	40	37	3	53*
Cc1ccc(NC(=O)c2cc(S(=O)(=O)N3CCCCC3)c[nH]2)cc1F	7	2	-4	6	11	-5	nt

Screening results (PubChem)
